Experimental findings from PubChem BioAssay (NCI) are described below.

The panel holds about 83,000 compounds, 20% with a hit somewhere; the sample as a whole holds those more often.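 Interpretation: 100, growth as untreated; towards 0, rising growth inhibition; 0, no net growth; 0 to -100, cell death. Compounds scoring below 10 were considered active.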 Unmarked numbers belong to inactive results. The source made the active and inactive calls.

Some test systems named below: HCT-15 colon; HT29 colon; SNB-75 CNS; SNB-19 CNS; U251 CNS; PC-3 prostate; SK-MEL-5 melanoma; UACC-62 melanoma; LOX IMVI melanoma; SK-MEL-28 melanoma; SK-MEL-2 melanoma; EKVX NSCLC; SN12C renal; UO-31 renal; TK-10 renal; ACHN renal; CAKI-1 renal; A498 renal; CCRF-CEM leukemia; MOLT-4 leukemia.
What all share (test): NCI-60 one-dose screen, 48 h (100 = growth as untreated, 0 = no growth, -100 = all killed)
Settings in all cases: 10 µM unless noted

Consider `COc1cc(-c2nc(-c3ccccc3)[nH]c2-c2ccnc(NCCCNS(=O)(=O)c3cccc(F)c3)n2)ccc1Cl`, for which the growth with HCT-15 colon is 25.7%; in the assay on HT29 colon, 23.1%; with SNB-75 CNS, 77.4%; in the assay with SNB-19 CNS, 66.3%; with U251 CNS it was 44.5%; with PC-3 prostate, 25.2%. Besides, the growth was 34.2% in the assay on SK-MEL-5 melanoma; 44.1% in the assay on UACC-62 melanoma; 35.5% in the assay with LOX IMVI melanoma; 55% in the assay on SK-MEL-28 melanoma; 43.5% with SK-MEL-2 melanoma; 54.3% in the assay with EKVX NSCLC. Moreover, the growth with SN12C renal was 57.7%; in the assay with UO-31 renal, 35.9%; in the assay on TK-10 renal, 72.3%; in the assay on ACHN renal it was 32.8%; in the assay on CAKI-1 renal, 42.9%; in the assay on A498 renal, 70.4%. The growth is 24.6% in the assay on CCRF-CEM leukemia and 19.6% in the assay with MOLT-4 leukemia.

As for `CCO/C=N/C1=C(C#N)C(c2ccc(F)cc2)c2sc3c(C)cccc3c2O1` (stereo not given), the growth was 11.9% in the assay on HCT-15 colon; 9.76% (active) with HT29 colon; 8.13% (active) with SNB-75 CNS; 18.2% with SNB-19 CNS; 21.8% with U251 CNS; 14.5% with PC-3 prostate. Moreover, the growth in the assay on SK-MEL-5 melanoma was 4.34% (active); with UACC-62 melanoma it was 12.8%; in the assay with LOX IMVI melanoma it was 9.65% (active); with SK-MEL-28 melanoma, 56.2%; in the assay on SK-MEL-2 melanoma, 42.7%; in the assay on EKVX NSCLC, 44.6%. For the same molecule, the growth in the assay on SN12C renal was 17.3%; in the assay on UO-31 renal, 27.9%; in the assay with TK-10 renal, 66.4%; with ACHN renal it was 23.1%; with CAKI-1 renal, 28.4%; in the assay with A498 renal, -0.888% (active). The growth in the assay on CCRF-CEM leukemia is 21.1%; with MOLT-4 leukemia, 23.1%.

Turning to `C=CCN(C)S(=O)(=O)/N=C1\NC(=O)NC1=C(Cl)Cl`, the growth was -77.2% (active) with HCT-15 colon; 5.89% (active) in the assay with HT29 colon; 100% in the assay with SNB-75 CNS; 58.4% with SNB-19 CNS; -10.2% (active) with U251 CNS; 47% with PC-3 prostate. For the same molecule, the growth with SK-MEL-5 melanoma was 91.6%; with UACC-62 melanoma, 32.9%; in the assay on LOX IMVI melanoma, -88.3% (active); in the assay on SK-MEL-28 melanoma, -83.6% (active); in the assay with SK-MEL-2 melanoma, 90%; in the assay on EKVX NSCLC, 62.8%. The growth in the assay on SN12C renal is -22.5% (active); in the assay on UO-31 renal, 92.5%; in the assay on TK-10 renal, 65.7%; with ACHN renal, -96.7% (active); in the assay with CAKI-1 renal, 2.82% (active); in the assay with A498 renal it was 97.6%. Further, the growth in the assay with CCRF-CEM leukemia was -27.1% (active); in the assay on MOLT-4 leukemia, -19.7% (active).

Take `O=C(CN1CCN(c2cc(=O)n(-c3ccccc3)c3ccccc23)CC1)Nc1ccc(F)cc1`: the growth in the assay on HCT-15 colon was 69.2%; in the assay on HT29 colon, 81%; with SNB-75 CNS it was 77.2%; in the assay with SNB-19 CNS, 77.3%; with U251 CNS, 80.2%; in the assay with PC-3 prostate it was 64.6%. In addition, the growth with SK-MEL-5 melanoma is 16.9%; in the assay on UACC-62 melanoma it was 55.3%; with LOX IMVI melanoma, 67.4%; in the assay with SK-MEL-28 melanoma, 86.2%; in the assay with SK-MEL-2 melanoma it was 87.9%; in the assay on EKVX NSCLC, 48.7%. Further, the growth with SN12C renal was 77.7%; in the assay with UO-31 renal, 40.6%; in the assay with TK-10 renal, 73.1%; in the assay on ACHN renal, 65.4%; with CAKI-1 renal it was 63.7%; in the assay on A498 renal it was 53.6%. The results for the growth in the assay on CCRF-CEM leukemia and in the assay with MOLT-4 leukemia were 70% and 44.4%, respectively.

Take `NC(N)=Nc1ccc(Oc2cccc(NC(N)=Nc3ccc(Br)c(C(F)(F)F)c3)c2)cc1`: the growth in the assay on HCT-15 colon is 83.1%; in the assay with HT29 colon, 40.1%; in the assay on SNB-75 CNS, 62.5%; in the assay with SNB-19 CNS, 10.2%; in the assay on U251 CNS, 21.4%; in the assay on PC-3 prostate, 4.3% (active). The growth is 36.8% in the assay on SK-MEL-5 melanoma; 44.2% with UACC-62 melanoma; -58.9% (active) with LOX IMVI melanoma; 64.1% in the assay with SK-MEL-28 melanoma; 83.2% in the assay on SK-MEL-2 melanoma; 59.3% in the assay on EKVX NSCLC. Also, the growth in the assay with SN12C renal is 24.5%; in the assay on UO-31 renal it was 89.3%; with TK-10 renal, 65.3%; in the assay on ACHN renal, 92.9%; in the assay on CAKI-1 renal it was 72%; in the assay on A498 renal it was 48.4%. The growth is 53.3% in the assay on CCRF-CEM leukemia and 49.3% with MOLT-4 leukemia.

As for `O=C1Nc2ccccc2/C1=C/c1ccc(CO)n1-c1ccc(Cl)cc1`, the growth with HCT-15 colon is 24%; in the assay on HT29 colon, 26.7%; in the assay with SNB-75 CNS, 32.8%; in the assay on SNB-19 CNS, 66.1%; in the assay with U251 CNS it was 56.4%; in the assay on PC-3 prostate, 53.5%. For the same molecule, the growth was 51.9% in the assay on SK-MEL-5 melanoma; 33.9% with UACC-62 melanoma; 43.5% in the assay on LOX IMVI melanoma; 57.7% with SK-MEL-28 melanoma; 47.7% in the assay with SK-MEL-2 melanoma; 63.6% in the assay with EKVX NSCLC. Further, the growth is 65.2% with SN12C renal; 59.2% in the assay with UO-31 renal; 115% in the assay on TK-10 renal; 56.1% in the assay on ACHN renal; 52.8% in the assay on CAKI-1 renal; 35.4% with A498 renal. Also, the growth in the assay with CCRF-CEM leukemia was 33%; with MOLT-4 leukemia, 26.7%.

For the molecule `CCCn1cnc2c(c1=N)C(c1ccc(F)cc1)c1sc3c(C)cccc3c1O2` (stereo not given), the growth in the assay on HCT-15 colon is 18.5%; in the assay on HT29 colon, 57%; in the assay on SNB-75 CNS, -4.36% (active); in the assay with SNB-19 CNS it was 22.4%; in the assay on U251 CNS it was 24.4%; with PC-3 prostate it was 33.4%. Moreover, the growth in the assay with SK-MEL-5 melanoma is 24.8%; in the assay on UACC-62 melanoma, 27.7%; in the assay with LOX IMVI melanoma, 28.8%; with SK-MEL-28 melanoma, 45.1%; in the assay on SK-MEL-2 melanoma, 52.8%; in the assay on EKVX NSCLC it was 37.1%. The growth with SN12C renal was 61.9%; in the assay with UO-31 renal it was 32.8%; with TK-10 renal, 70.9%; in the assay on ACHN renal, 35.5%; with CAKI-1 renal it was 28.6%; in the assay on A498 renal it was -19.9% (active). Moreover, the growth in the assay on CCRF-CEM leukemia was -3.84% (active); in the assay on MOLT-4 leukemia it was 40%.

For the molecule `CC(C)c1ccc(NCc2cn(-c3ccc(C(=O)O)cc3)nc2-c2cc(C(F)(F)F)cc(C(F)(F)F)c2)cc1`, the growth in the assay with HCT-15 colon was 73.7%; in the assay with HT29 colon, 80.9%; with SNB-75 CNS it was 89%; with SNB-19 CNS, 83.8%; in the assay with U251 CNS, 86.2%; in the assay with PC-3 prostate, 70.4%. Further, the growth with SK-MEL-5 melanoma was 96%; with UACC-62 melanoma it was 81.9%; in the assay with LOX IMVI melanoma it was 91.9%; with SK-MEL-28 melanoma, 93.3%; with SK-MEL-2 melanoma, 91.8%; in the assay on EKVX NSCLC, 79.2%. Further, the growth with SN12C renal is 85.9%; in the assay with UO-31 renal, 78.6%; with TK-10 renal, 118%; in the assay with ACHN renal it was 92.6%; in the assay with CAKI-1 renal, 63.7%; in the assay on A498 renal, 90%. Moreover, the figures for the growth in the assay with CCRF-CEM leukemia and in the assay with MOLT-4 leukemia were 74.8% and 71.6%, respectively.
